Experimental data taken from PubChem BioAssay AID1135 (Sanford-Burnham Center for Chemical Genomics, 2008).
In all, about 200,000 compounds went through this assay and about 65 (0.03%) were called active.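 How the source made its calls: active means over 50% inhibition of tissue-nonspecific alkaline phosphatase at 20 µM in the single-dose screen; inactive means the rest.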 The sample as a whole holds a higher share of actives than the screen did.

The molecules below were run against Alkaline phosphatase, tissue-nonspecific isozyme (Homo sapiens) (UniProt P05186) (assay: human TNAP enzyme inhibitors, primary screen, biochemical, luminescent, high phosphate acceptor level, uHTS (AID 1135;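 further: plate controls were DMSO wells for no effect and EDTA-quenched wells as full inhibition for full effect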)). Conditions: purified TNAP, CDP-star luminescence, 1 M DEA; at 20 µM; active compounds read high.
Sequence of Alkaline phosphatase, tissue-nonspecific isozyme (Homo sapiens) (P05186 whole entry, looked up): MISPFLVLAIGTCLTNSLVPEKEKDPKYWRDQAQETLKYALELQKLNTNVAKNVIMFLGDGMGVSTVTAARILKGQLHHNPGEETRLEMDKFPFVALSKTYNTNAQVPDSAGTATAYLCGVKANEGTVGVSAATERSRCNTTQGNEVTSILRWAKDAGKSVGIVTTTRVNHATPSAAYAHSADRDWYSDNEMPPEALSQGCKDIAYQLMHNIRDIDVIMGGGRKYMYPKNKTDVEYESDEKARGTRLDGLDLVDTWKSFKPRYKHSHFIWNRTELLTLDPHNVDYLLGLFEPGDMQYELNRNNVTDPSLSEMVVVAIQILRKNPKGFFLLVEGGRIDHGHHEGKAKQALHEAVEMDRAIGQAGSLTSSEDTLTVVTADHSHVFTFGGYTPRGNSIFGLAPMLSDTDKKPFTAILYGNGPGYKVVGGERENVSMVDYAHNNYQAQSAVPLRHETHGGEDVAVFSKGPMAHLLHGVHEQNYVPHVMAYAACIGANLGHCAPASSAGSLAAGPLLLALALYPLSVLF

inhibition, inactive:
COc1ccc(Cl)cc1NC(=O)CN(C)Cc1ccc(OC)c(OC)c1 2.3%
CC(C)(C)C(=O)N1CCC[C@@]1(CO)C(=O)O 1.3%
CCOc1ccc(NS(=O)(=O)c2cc(C)c(C)cc2C)cc1 -1.7%
CC(CNc1ccc([N+](=O)[O-])c2cccnc12)Nc1c([N+](=O)[O-])cc(C(F)(F)F)cc1[N+](=O)[O-] (configuration not stated) 13.7%
O=C(/C(=C/c1cccc(Cl)c1)c1nc2ccccc2[nH]1)c1ccccc1 -1.2%
Cc1c(NC(=S)Nc2ccccc2)c(=O)n(-c2ccccc2)n1C 4.8%
CCN1CCN(C(C(=O)NC2CCCC2)c2cc3c(cc2[N+](=O)[O-])OCO3)CC1 (configuration not stated) -2.4%
O=C1CCC/C(=N\NC(=O)NC2CCCCC2)C1 3.6%
COc1cccc(N(Cc2nnc3n2CCCCC3)C(=O)Nc2ccccc2F)c1 -2.9%
O=C(Nc1ccc(N2CCOCC2)cc1)c1ccc(-c2ccccc2[N+](=O)[O-])o1 0.3%
CN(CCOc1ccc(Br)cc1)CC(=O)Nc1cccc(S(=O)(=O)NC2=NCCC2)c1 -4.6%
CC(=O)c1ccc(N2CCN(CC(=O)Nc3ccccc3N3CCOCC3)CC2)cc1 -5.4%
CCCCNC(=O)C1CCC(CNS(=O)(=O)c2ccc(NC(C)=O)cc2)CC1 (configuration not stated) -2.5%
COc1ccc(CCNC(=O)CSc2nc3[nH]ncc3c(=O)n2-c2cccc(C(F)(F)F)c2)cc1OC 2.6%
O=C(NNC1CC(=O)N(c2cccc(Cl)c2)C1=O)c1cccnc1 (configuration not stated) -3.4%
COC(=O)c1c(NC(=O)c2c(Cl)cnn2C)sc(C)c1C -0.7%
CCS(=O)(=O)C1=NSC2=NC(=O)/C(=C\c3cc(C)n(-c4cccc(OC)c4)c3C)C(=N)N21 1.7%
CCOC(=O)N/N=C/c1cn(Cc2ccccc2Cl)c2ccccc12 0.2%
CC(=O)c1cnc(SCC(=O)O)nc1C -1.6%
Cc1ccc(S(=O)(=O)NC2(C(F)(F)F)NC(=O)N(CCc3ccccc3)C2=O)cc1 (configuration not stated) -6.1%
Cc1ccc(CSCC(N)C(=O)O)cc1 (configuration not stated) 0.6%
Cc1[nH]c2ccccc2c1C(=O)COC(=O)c1c(-c2ccccc2)noc1C -2.1%
CN1CCN(C(=O)N2c3ccccc3CCc3ccccc32)CC1 -5.7%
CCOC(=O)C1C(c2ccc(Cl)cc2)NC(=S)NC1(O)C(F)(F)F (configuration not stated) 4.4%
CCN1CCN(c2cc3nc(C)n(Cc4ccccc4)c(=O)c3cc2NC(=O)c2ccccc2F)CC1 -2.8%
COc1cc(/C=C/C(=O)O)cc(S(=O)(=O)Nc2ccccc2SC)c1OC 6.4%
S=C(Nc1ccc(Br)cc1Cl)NC1CCN(Cc2ccccc2)CC1 -5.2%
